# Reference: PubChem BioAssay AID435019 (Southern Research Specialized Biocontainment Screening …, 2010)
# Screen size: about 2,300 compounds; about 1,200 (52%) were called active. How the calls were made is not given here. So high a share suggests a set chosen from earlier hits. The list shows a part of the results. Results with a measured potency or affinity are listed apart.
# Experiment: mammalian cell cytotoxicity, dose response, cytotoxicity control for M. tuberculosis inhibitor project (AID 435019);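 further: lower values mean fewer viable cells so more cytotoxicity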
# Conditions: cytotoxicity counter-screen; series mostly up to 40 µM
row,SMILES,outcome
1,COc1ccc(N=c2ssnc2Cl)cc1,inactive
2,O=C(CSc1cccc[n+]1[O-])c1cccs1,inactive
3,CCN(CC)CCN(C(=O)c1ccc(S(=O)(=O)N2CCCC2)cc1)c1nc2cc(C)cc(C)c2s1,inactive
4,O=C(OCC(=O)N1CCCc2ccccc21)c1ccc(S(=O)(=O)C(F)F)cc1,inactive
5,COc1cc(C(=O)N/N=C/c2cc([N+](=O)[O-])cs2)cc(OC)c1OC,inactive
6,Cc1ccc(CN2CCN(Cc3ccc(-n4cccn4)cc3C)CC2CCO)cc1 (stereo not drawn),inactive
7,COc1ccc(N=C/C=C2/C=C(c3ccccc3)OC(C)(C)O2)cc1,inactive
8,N#CC(C#N)=C(N)CSc1cccc[n+]1[O-],inactive
9,CCOc1ccc(-c2nn3c(-c4ccccc4)nnc3s2)cc1,inactive
10,CCOc1ccc(N=C(NC#N)SCC(=O)NC2CC2)cc1,inactive
11,COc1ccc(Cc2nnc(SCC(=O)N(c3ccccc3)C(C)C)n(N)c2=O)cc1,inactive
12,CC(C)Oc1ccc(NC(=O)Oc2ccccc2)cc1,inactive
13,CC(c1nc2ccccc2c(=O)[nH]1)N(C)CCOc1ccc(Cl)cc1 (stereo not drawn),inactive
14,CCOC(=O)C1CCN(C(=O)c2ccc3c(c2)NC(=O)/C(=C/c2ccccc2)S3)CC1,inactive
15,CN(C)c1ccc(CNc2nc(-c3ccccc3)nn2S(C)(=O)=O)cc1,inactive
16,Nc1ccc(N=Nc2ccccc2)c(N)n1,inactive
17,C#CCOC(=O)/C(=C/c1ccc(F)cc1)NC(C)=O,inactive
18,COc1ccc(-n2c(-c3ccc(Cl)cc3)c[n+]3c2CCc2ccccc2-3)cc1,inactive
19,Cc1ccc(C(=O)C[n+]2cc(-c3ccc(C)cc3)n3c2CCCCC3)cc1,inactive
20,O=C(CN1CCN(Cc2ccc(Cl)cc2)CC1)N/N=C/C=C/c1ccccc1[N+](=O)[O-],inactive
21,O=S(=O)(Nc1ccc2[nH]ncc2c1)c1ccccc1Cl,inactive
22,CC(C)(C)C1CCc2nc(NC(=O)Cc3cn4ccsc4n3)sc2C1 (stereo not drawn),inactive

row,SMILES,outcome
1,COC(=O)[C@H](CCSC)NC(=O)N1CCN(c2cccc(C(F)(F)F)c2)CC1,inactive
2,O=C(NNC1CC(=O)N(c2ccc(Br)cc2)C1=O)c1ccccn1 (stereo not drawn),inactive
3,Cc1cc2c(cc1C)/C(=N/NC(=O)c1ccccn1)CCC2,inactive
4,Cc1nn(-c2ccccc2)c(Cl)c1/C=C/C(=O)c1ccccc1,inactive
5,Cc1nn(-c2ccccc2)c(Cl)c1C(=O)Nc1nnc(C2CCCCC2)s1,inactive
6,Cc1cccc(C)c1OCCCCc1c(C)n[nH]c1C,inactive
7,COC(=O)CCc1sc(Nc2ccc(Br)cc2)nc1-c1ccc(OC)cc1,inactive
8,COc1cccc(NC(=O)CNC(=O)Cn2cnc3sc4c(c3c2=O)CCCC4)c1,inactive
9,COC(=O)c1cc(-c2cccc(OC)c2)on1,inactive
10,CCNC(=S)NN=C1c2ccccc2-c2ccccc21,inactive
11,Cn1/c(=N/NC(=O)c2cccc(OC(F)F)c2)sc2ccccc21,inactive
12,CC(OC(=O)COc1ccc(Nc2ccccc2)cc1)C(=O)N(C)c1ccccc1 (stereo not drawn),inactive
13,C[n+]1c(-c2ccccc2)cc(CCCCc2cc(-c3ccccc3)[n+](C)c(-c3ccccc3)c2)cc1-c1ccccc1,inactive
14,CC1CC(C)CN(C(=O)C2CCC(CNc3c(N4CCCCC4)c(=O)c3=O)CC2)C1 (stereo not drawn),inactive
15,CCC(C)c1ccc2oc(-c3ccc(NC(=O)c4ncn[nH]4)cc3)nc2c1 (stereo not drawn),inactive
16,CCOC(=O)COc1cc([N+](=O)[O-])cc2cccnc12,inactive
17,CCC1CSC(Nc2ccc(C(=O)/C=C/c3cccc(C)c3)cc2)=N1 (stereo not drawn),inactive
18,CC(/C=C/C=C/c1ccccc1)=N\NC(=O)c1cccnc1,inactive
19,O=C(c1ccccc1)c1c[nH]c(C(=O)NNc2ccccc2)c1,inactive
20,COc1ccc(Cc2nc3ccc(C(=O)NCCCSC)cc3o2)cc1OC,inactive
21,Cc1ncc(C23CC4CC(CC(C4)C2)C3)[nH]1,inactive
22,COc1cc(/C=C2\C(=O)NN(c3ccc(C)cc3)C2=O)cc([N+](=O)[O-])c1O,inactive

row,SMILES,outcome
1,CC(C)(C)NC(=O)COC(=O)c1cc(Br)ccc1Cl,inactive
2,Cc1nonc1OCCNCCNc1ccc([N+](=O)[O-])c2cccnc12,inactive
3,O=C1C(Br)=Cc2cccc3cccc1c23,inactive
4,C=C[C@]1(C)C[C@@H](OC(=O)CSCCN(CC)CC)[C@]2(C)C(C)CC[C@]3(CCC(=O)[C@H]32)[C@@H](C)[C@@H]1O (stereo partly drawn),inactive
5,Cc1noc(C)c1COc1ccc(C(=O)OCC(=O)NC23CC4CC(CC(C4)C2)C3)cc1,inactive
6,O=Cc1ccc(-c2ccc(Cl)cc2Cl)[nH]1,inactive
7,O=C(N[C@H]1CCC(=O)N(CCSc2ccc(Br)cc2)CC1)OCc1ccccc1,inactive
8,CN(C(=O)COC(=O)c1sc2ccccc2c1Cl)C1CCCCC1,inactive
9,N#CCCN(C(=O)COC(=O)CCc1c[nH]c2ccccc12)c1ccc(F)cc1,inactive
10,COc1ccc(OC)c(C(=O)NC(CC(N)=O)c2ccc(NCc3ccc(F)c(F)c3)c([N+](=O)[O-])c2)c1 (stereo not drawn),inactive
11,O=[N+]([O-])c1cn(-c2nc(-c3ccco3)cc(C(F)(F)F)n2)cn1,inactive
12,CC(C)(O)C#Cc1ccc(C(=O)Nc2ccc3c(c2)OCO3)s1,inactive
13,CC1(C)OC(=O)C(=Cc2ccc[nH]2)C(=O)O1,inactive
14,Cc1ccccc1Cn1cc(NC(=O)c2noc(C(C)C)c2[N+](=O)[O-])cn1,inactive
15,Cc1ccc(C2=NCCn3c2c2ccccc2[n+]3[O-])cc1,inactive
16,O=S(=O)(c1ccc(Oc2ccc3oc4ccccc4c3c2)nc1)N1CCCC1,inactive
17,O=c1[nH][nH]c(-c2ccccc2O)c1C(C[N+](=O)[O-])c1cccc(Cl)c1 (stereo not drawn),inactive
18,Cc1ccc(NCCC(=O)c2ccc(Br)cc2)cc1,inactive
19,Cc1ccc(C(=O)n2c(N)nc3ccccc32)cc1,inactive
20,COc1ccc(N/C=C/c2nc(SC)nnc2C)cc1,inactive
21,O=C(c1cc([N+](=O)[O-])ccc1N1CCOCC1)N1CCN(S(=O)(=O)c2cc(Cl)ccc2Cl)CC1,inactive
22,COc1ccc(N2CCN(C(=O)c3cc4c(C)nc5ccccc5c4o3)CC2)cc1,inactive

row,SMILES,outcome
1,CC(=O)c1ccc(NC(=O)c2cc(CC(C)C)on2)cc1,inactive
2,CN(CC(=O)Nc1ccc(OC(F)(F)F)cc1)C(=O)/C=C/c1cc2c(cc1[N+](=O)[O-])OCO2,inactive
3,CCOC(=O)CSc1nc(N)c(C(=O)Nc2ccc(N(C)C)cc2)s1,inactive
4,CCOc1ccc(NC(=O)N(C2CCCCC2)C(C)c2ccncc2)cc1 (stereo not drawn),inactive
5,CCCc1ccc(OCc2ccccc2)c2c(=O)cc(C(=O)OCC)oc12,inactive
6,O=C(Nc1cccnc1Cl)c1cc(-c2ccco2)on1,inactive
7,Cc1cc(C)n(-c2ccc(C(=O)Oc3ccc4c(c3)OCO4)cc2)n1,inactive
8,COc1ccc(-c2nsc3c(N4CCCCC4C)ncnc23)cc1 (stereo not drawn),inactive
9,Cc1ccc(N/C=C2\C(=O)C3(C)CCC2C3(C)C)cc1C (stereo not drawn),inactive
10,O=C(CCC(=O)OCc1ccc(C(=O)Oc2ccc(Cl)cc2)cc1)Nc1ccccc1,inactive
11,COc1ccccc1OC(=O)c1ccc(S(=O)(=O)N(C)C)cc1,inactive
12,CSc1ccc(CNC(=O)c2ccc(NC(=O)C3=CSCCO3)cc2)cc1,inactive
13,CCC1(c2ccccc2)NC(=O)N(CC(=O)Nc2ccc(S(=O)(=O)NC3=NCCCCC3)cc2)C1=O (stereo not drawn),inactive
14,CC(=O)/C(=N\Nc1ccc(C)cc1)N1CCOCC1,inactive
15,O=[N+]([O-])c1ccc(CN2CCN(c3ccc(Cl)cc3)CC2)o1,inactive
16,CCOC(=O)C1CCN(CC(O)COc2ccc(C(C)(C)CC)cc2)CC1 (stereo not drawn),inactive
17,C[N+](C)(CCCCCC[N+](C)(C)CCCN1C(=O)c2cccc3cccc(c23)C1=O)CCCN1C(=O)c2cccc3cccc(c23)C1=O,inactive
18,O=C(c1ccccc1)c1nn(-c2ccc(Cl)cc2)cc1C(=O)c1cc2ccccc2oc1=O,inactive
19,COc1c[nH]n(C2CCCCC2)c(=O)c1=O,inactive
20,CCOc1ncccc1C(=O)OCC(=O)N1CCc2ccccc21,inactive
21,CS(=O)(=O)c1ccc([C@@H](O)[C@@H](CF)NC(=O)C(Cl)Cl)cc1,inactive
22,O=C(O)Cc1c[nH]c2ccc(O)cc12,inactive

row,SMILES,outcome
1,Cc1ccc(-c2cn3cccnc3n2)cc1NC(=O)c1ccc(Br)o1,inactive
2,O=C(CSC1=NC(=O)C(c2ccccc2)C(=O)N1)Nc1ccccc1Cl (stereo not drawn),inactive
3,CCOC(=O)CSc1ccc(C(=O)Nc2ccc(OC)cc2)cn1,inactive
4,O=C(Nc1nc2nc(-c3ccccc3)cc(=O)n2[nH]1)c1ccccc1,inactive
5,O=C1N=C(N2CCC(Cc3ccccc3)CC2)S/C1=C/c1cn[nH]c1-c1ccccc1,inactive
6,C=CCSc1n[nH]c(-c2ccc(OCCCC)cc2)n1,inactive
7,Cc1ccc2nc(SCC(=O)Nc3ccc4c(c3)CCC4)[nH]c2c1,inactive
8,CCOC(=O)c1c(C)[nH]c(N=Nc2ccc(OC)cc2)c1C,inactive
9,O=C(CSCc1ccc([N+](=O)[O-])cc1)N/N=C/c1ccncc1,inactive
10,CCOC(=O)COc1ccc(S(=O)(=O)NCCC2=CCCCC2)cc1,inactive
11,O=c1oc2ccccc2c2c1nc(C(F)(F)F)n2-c1ccccc1,inactive
12,CCOC(=O)c1cn[nH]c1N,inactive
13,CCCCc1ccc(NC(=S)N2CCN(c3ncccn3)CC2)cc1,inactive
14,CC(C)OC(=O)c1ccc(COC(=O)c2cnccn2)cc1,inactive
15,CC/C(C)=N/NC(=S)NCc1ccco1,inactive
16,CCCCCCC(=O)N/N=C/c1ccc(Br)cc1,inactive
17,CC(=O)/C(=C\Nc1ccc(OCc2ccccc2)cc1)c1ccccc1,inactive
18,C/C(=N/NC(=O)c1ccccn1)c1c[nH]c2ccccc12,inactive
19,O=C(OCC(=O)N1CCC(c2ccccc2)=N1)c1ccc(Cl)s1,inactive
20,Cc1ccc(C(=O)O/N=C(\N)c2ccc(Br)cc2)cc1C,inactive
